From PubChem BioAssay
Hits are enriched below; roughly 14% of the tested compounds scored in any of these assays.
CRE-bla Fsk: Cell signaling CRE-BLA (Fsk stim) | CHO CRE-bla reporter (cAMP response element driving beta-lactamase), forskolin EC10, beta-lactamase ratio | Potency, µM (titrated, usually from 38.2 µM), for inactives: top-dose activity change, negative = inhibition, usual class: activators | 71,000 compounds, 2.5% hits; active = well fitted activation curve with a large enough effect in the signal ratio, with a control signal flat, not every such curve was filed as active; inconclusive = small, poorly fitted or top-dose-only effect, or effect the other way, or a change in a side signal; the % refers to the signal ratio; note: potency is the fitted concentration of half-maximal effect; % of control where 0% means no effect
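Modulation of forskolin signalling: compounds in titration series added with EC10 NKH 477 to CHO cells carrying a CRE-driven beta-lactamase reporter, 3 h, 37C. CCF4 FRET ratio (460/530 nm, ex 405 nm) gives %activity and AC50.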
A350 autofl: qHTS Assay for Spectroscopic Profiling in A350 Spectral Region. Compound autofluorescence, 340/450 nm, Alexa 350 dye-equivalents; hits give high values. max dye-equivalent concentration, M. 59,000 compounds, 11% hits. AID 590, 2007; in the data active = max dye-equivalent concentration above about 10 nM; inconclusive = mostly about 1.1 nM to 9.6 nM
HSD17B inh: qHTS Assay for Inhibitors of HSD17B4, hydroxysteroid (17-beta) dehydrogenase 4; recombinant HSD17B10, NADH fluorescence kinetic; Potency, µM (series often up to 57.1 µM), inactives show at the highest dose activity change, negative = inhibition, hits mostly inhibitors; 75,000 compounds, 7.6% hits; AID 893, 2007;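 note: the protocol describes HADH2 (HSD17B10) and not the HSD17B4 of the title; potency is the fitted concentration of half-maximal effect; % is set by controls: 0 for no effect and ±100 for the full control effect; nearly all actives have a fitted effect of over 70% in size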
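Activity followed as NADH fluorescence increase (ex 360, em 450 nm) every 30 seconds for 4 min, using final 90 uM beta-hydroxybutyryl CoA and 1 mM NAD+. Recombinant His-tagged enzyme, 20 nM, pH 9.0 Tris buffer, 15 min compound preincubation.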
HADH2 inhib: qHTS Assay for Inhibitors of HADH2 (Hydroxyacyl-Coenzyme A Dehydrogenase, Type II); Potency, µM (series often up to 57.1 µM), for inactives: at the top dose activity change, negative = inhibition, actives largely listed as inhibitors; 73,000 compounds, 3.4% hits; recombinant HADH2, NADH fluorescence, beta-hydroxybutyryl-CoA; note: potency is the fitted concentration of half-maximal effect; % is set by controls: 0 for no effect and ±100 for the full control effect; nearly all actives have a fitted effect of over 60% in size
Target sequence (Q99714 whole entry, looked up, one chain of several): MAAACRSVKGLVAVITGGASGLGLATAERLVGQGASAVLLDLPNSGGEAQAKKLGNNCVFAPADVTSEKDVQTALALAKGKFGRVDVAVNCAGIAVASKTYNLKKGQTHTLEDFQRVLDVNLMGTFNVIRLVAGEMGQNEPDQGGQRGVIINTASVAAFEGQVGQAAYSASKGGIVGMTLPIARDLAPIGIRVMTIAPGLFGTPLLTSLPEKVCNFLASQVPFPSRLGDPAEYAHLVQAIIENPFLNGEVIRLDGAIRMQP
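E. coli-expressed His-tagged HADH2 tested at 20 nM in alkaline Tris buffer (pH 9.0); oxidation of 90 uM beta-hydroxybutyryl-CoA with 1 mM NAD+ tracked fluorimetrically for 4 min.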
AID923: qHTS Assay for Allosteric/Competitive Inhibitors of Caspase-1: Spectroscopic Profiling in AFC Spectral Region; compound fluorescence, AFC spectral region (405/520 nm); Potency, µM (highest dose often 57.5 µM), for the others: top-dose fluorescence increase, usual class: activators; 75,000 compounds, 1.1% hits; AID 923, 2007; note: potency is the fitted concentration of half-maximal effect; 0% is about no effect
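Baseline compound fluorescence (AFC region, 405 nm ex/520 nm em) taken from the intercept of kinetic reads with 50 nM caspase-1 and 5 uM Ac-WEHD-AFC; normalized to an on-plate AFC standard curve; compounds titrated up to 57 uM.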
4MU fluor: qHTS Assay for Spectroscopic Profiling in 4-MU Spectral Region | compound autofluorescence, 340/450 nm, 4-MU equivalents; hits give high values | max dye-equivalent concentration, M | 59,000 compounds, 11% hits | AID 589, 2007; in the data active = max dye-equivalent concentration above about 10 nM; inconclusive = mostly about 1.1 nM to 9.6 nM
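Compounds in 100 mM Tris, pH 8.0, sat 15 min at room temperature before fluorescence was read at 340 nm excitation/450 nm emission; a per-plate six-point 4-MU standard curve converted signals to dye-equivalent concentration at each compound concentration.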
An asterisk follows results filed as active; i = inactive; ? = inconclusive; / = no result shown; [ ] = dose if it differs, or a comment. Unless noted, calls come from the whole dose curve; as a rule, active = well fitted curve in the direction sought with a large enough effect; inconclusive = small, poorly fitted or top-dose-only effect, or another doubt; inactive = no such curve, though single readings can be large; an effect the other way counts as inactive or inconclusive.

SMILES	CRE-bla Fsk	A350 autofl	HSD17B inh	HADH2 inhib	AID923	4MU fluor
Cc1nc(Nc2ccncc2)c2oc3ccccc3c2n1	13%	i	32µM*	?	1%	i
CC(=O)c1cc2c(cc1NC(=O)C1CC=CCC1C(=O)O)OCO2 (centres undefined)	-7%	3.7e-08M*	-9%	-4%	-1%	4.3e-08M*
CCOC(=O)CSC1=C(C#N)C(c2ccc(C)cc2)C2=C(CCCC2=O)N1 (centres undefined)	-2%	1.1e-07M*	96%	-14%	2%	8e-08M*
Cc1cc(C)c2c(N)c(C(=O)N3CCCCCC3)sc2n1	?	2.2e-08M*	?	-11%	3%	2.3e-08M*
OCCN1CCN(C(c2cccs2)c2ccc3cccnc3c2O)CC1 (centres undefined)	?	i	16µM*	3.2µM*	-1%	i
O=S(=O)(c1ccccc1Cl)N1CCCC(c2nc(-c3cccnc3)no2)C1 (centres undefined)	6%	i	-2%	9%	1%	i
Cc1c(OCC(=O)OC(C)(C)C)ccc2c3c(c(=O)oc12)CCC3	-4%	1.6e-08M*	25µM*	-27%	1%	1.2e-08M*
CCCCOC(=O)Nc1nnc(COc2ccccc2)s1	7%	/	6%	-7%	-3%	/
COc1ccccc1N(CC(=O)Nc1cc(C)on1)S(=O)(=O)c1cccs1	-11%	i	-6%	11%	0%	i
O=C(CCN1CCCCC1)c1ccc2c(c1)OCCO2	?	9.8e-08M*	-19%	?	-2%	1e-08M*
O=C(O)Cn1nnn(-c2ccccc2)c1=S	?	1.7e-08M*	-2%	6%	3%	1.5e-08M*
CCN(CC)CCn1c(=N)n(CCO)c2ccccc21	4%	/	2%	-3%	0%	/
CC1(C)O[C@H]2[C@@H](O1)[C@@H](On1nnc3ccc(Cl)cc31)O[C@@H]2[C@@H]1COC(C)(C)O1	9%[7.6 µM]	i	3%[11.4 µM]	4%[11.4 µM]	0%[11.5 µM]	i
N#Cc1c(C(F)(F)F)cc(-c2ccco2)nc1SCc1ccncc1	13%	4.6e-07M*	16µM*	25µM*	6%	6.9e-07M*
CCC(=O)[C@]12O[C@@]3(C4C(=O)OCCC41)N(Cc1ccccc1)C(C)=C(C(=O)OC)C(c1ccccc1)N3C2=O (some centres undefined)	/	/	0%[11.4 µM]	7%[11.4 µM]	1%[11.5 µM]	/
COc1ccc(-c2cc(=O)c3c(O)cc(O[C@H]4OC(COC5OC(C)C(O)C(O)[C@H]5O)C(O)C(O)C4O)cc3o2)cc1O (some centres undefined)	/	/	-14%	/	0%	/
CCOC(=O)/C=C/S(=O)(=O)c1ccc(NC(C)=O)cc1	?	/	-2%	-7%	-1%	/
O[C@H](COc1ccccc1)CN1CCCCC1	10%[7.6 µM]	i	6%[11.4 µM]	3%[11.4 µM]	3%[11.5 µM]	i
CCN1CCCC1Cn1c(-c2ccccc2)nc2c(NCc3ccccc3)nc(C)nc21 (centres undefined)	-4%	/	?	?	2%	/
O=C(Nc1ccccc1)N1CCC2(CC1)CCN(C(=O)c1csnn1)CC2	5%	i	-14%	-28%	1%	i
COCCNc1ncncc1-c1c(C)noc1C	3%	i	1%	?	3%	i
CC(=O)COc1ccc2c3c(c(=O)oc2c1)CCCC3	16µM*	4.1e-08M*	25µM*	269%	3%	3.1e-08M*
O=C(O)c1cccc(S(=O)(=O)Nc2ccc3oc(=O)sc3c2)c1	28%	i	25µM*	0.63µM*	0%	i
